Screening results: PubChem, Pan Lab, Icahn School of Medicine at Mount Sinai
Many of the other results were omitted from the sample, so hits are more common in it than they were.
ROC1-CUL1 inh: inhibitors of human ROC1-CUL1 ubiquitin ligase activity; E3 ubiquitin-protein ligase RBX1 (Homo sapiens) + Cullin-1 (Homo sapiens), P62877+Q13616; in vitro K48 di-Ub FRET, acceptor:donor ratio, 45 min; inhibition, % at 10 µM; 140,000 tested, 0.6% active; AID 1347404, 2020; in the data active = inhibition above about 25%
A number is an active result; . = inactive.

SMILES	ROC1-CUL1 inh
Cc1cc(OCC(=O)Nc2sc(C)c(C)c2C(N)=O)c(C(C)C)cc1Br	.
COc1cc(C2c3c(n[nH]c3-c3ccc(Cl)cc3)OC(=N)C2C#N)cc(OC)c1OC (stereo not given)	.
COCCNC(=O)c1ccc(C2CCCN2C(=O)c2ccc(C)cc2C)s1 (stereo not given)	.
Cc1c(C(=O)O)cccc1-n1c(C)cc(/C=N/NC(=O)c2cc3ccccc3o2)c1C	.
CC1=NN(c2ccccc2)C(=O)/C1=C/c1ccc(OCCCOc2ccccc2)cc1	.
Cc1ccc2c(c1)C(=O)C(C(c1ccc(N(C)C)cc1)C1C(=O)Oc3ccc(C)cc3C1=O)C(=O)O2 (stereo not given)	.
N#CC1C(=N)Oc2n[nH]c(-c3ccc(-c4ccccc4)cc3)c2C1c1ccccn1 (stereo not given)	30.8
COc1ccc(C2=C(c3ccc(OC)cc3)OCCO2)cc1	.
Cc1nc2n(C)nc([S-])[n+]2c2ccccc12	.
CC1=NN(c2ccc(C)cc2)C(=O)/C1=C\c1cccnc1	82
CC(=O)C1C(=O)Oc2c(ccc3ccccc23)C1=O (stereo not given)	40
O=C(NNc1ccc([N+](=O)[O-])cc1[N+](=O)[O-])c1cccc2ccccc12	.
O=C1NN(c2ccccc2)C(=O)/C1=C/c1cc(Br)ccc1OCCCOc1ccc(Cl)cc1	.
O=C(O)COc1ccc(/C=C2\SC(=O)N(c3cccc(Cl)c3)C2=O)cc1	.
COc1ccc(SCC2=Nc3ccc(Cl)cc3C(=O)C2)cc1	.
C=CCOC(=O)C1C(C)=NC(=S)NC1c1ccccc1Br (stereo not given)	.
Cc1nc(SCC(=O)NC(Cc2ccccc2)C(=O)O)c2c3c(sc2n1)CCC3 (stereo not given)	.
CCN(CC)c1ccc(/C=C2\N=C(c3ccccc3)OC2=O)cc1	31.7
CCOC(=O)[C@@H]1Nc2ccc(Br)cc2[C@@H]2C=CC[C@H]12	.
Cc1cc(C(F)(F)F)n2nc(N)c(N=Nc3cccc(C(F)(F)F)c3)c2n1	.
CC(=O)NC1C(=O)N(c2ccccc2)N=C1C (stereo not given)	.
COc1ccc(/C=C/C(=N\O)C23CC4CC(CC(C4)C2)C3)cc1	.
CCc1nc2cc(NC(C)=O)cc(C(=O)N3CCCC(COC)C3)c2n1Cc1cccnc1 (stereo not given)	.
CCC1(N)C(=O)c2ccccc2C1=O	.
Nc1ncnc(-c2ccccc2)c1-c1ccccc1	.
SMILES	ROC1-CUL1 inh
COc1ccc(OC)c2c(OC)c3ccccc3c(OC)c12	52
CCc1nc(C)c(C(=O)NC2CCCN(C3CCN(C)CC3)C2)o1 (stereo not given)	.
O=C1C(=Nc2ccc(F)cc2)C(N2CCCCC2)C(=O)c2ccccc21 (stereo not given)	50
CCOC(=O)C1=C(C)N=c2s/c(=C\c3ccc(O)c(Br)c3)c(=O)n2C1c1ccc(OC)cc1 (stereo not given)	35.3
CCOc1cc(/C=C2\N=C(c3ccccc3)OC2=O)ccc1OCc1ccc(Cl)cc1	.
C#CCSc1nc2c(c(=O)n1Cc1ccccc1)C1(CCCCC1)Cc1ccccc1-2	.
CC(=O)NS(=O)(=O)c1ccc(Br)cc1	.
COc1ccc(NC(=O)C2C(C)=Nc3ncnn3C2c2ccc(C)o2)cc1 (stereo not given)	.
CCCCCCCCCNC(=O)c1cn(CC)c2cc(N3CCN(C)CC3)c(F)cc2c1=O	.
CC1(C)Nc2ccccc2-c2c1ssc2=Nc1cccc2ccccc12	.
O=C1c2cc(S(=O)(=O)O)ccc2C(=O)c2c(Cl)cccc21	.
CCCCC(=O)NC(=S)Nc1ccc2oc(-c3ccc(Cl)cc3Cl)nc2c1	.
CCOc1cc(-c2ccc3c(c2)OCO3)cc(=Nc2cccc(OC)c2)c2c(C)oc(C)c12	.
COc1cc(CO)cc(Br)c1OCc1ccc(C(=O)O)cc1	.
COC(=O)c1ccccc1NC(=O)COc1ccc(C2CCCCC2)cc1	.
COc1ccc(-n2nc(C(=O)c3ccccc3)cc(-c3nc4ccccc4[nH]3)c2=N)cc1	.
O=C(NNC(=S)NC1CCCCC1)c1csc2ccccc12	.
O=C(CN1CCN(S(=O)(=O)N2CCOCC2)CC1)Nc1ccc(Br)cc1	.
CC(Sc1nc(-c2ccccc2)c(-c2ccccc2)[nH]1)C(=O)O (stereo not given)	.
CCOC(=O)C1=C(C)N=c2s/c(=C\c3ccc4c(c3)OCO4)c(=O)n2C1c1ccc(OC)cc1 (stereo not given)	.
CCCc1ccc2oc(C(=O)N(C)Cc3nccn3C)c(C)c2c1	.
Oc1c(Br)cc(C(=C(Cl)Cl)c2cc(Br)c(O)c(Br)c2)cc1Br	66
Cc1c(CN2CCOC(Cc3ccccc3Cl)C2)cnn1C (stereo not given)	.
COc1nc(C2C=CC=CC(=O)C2=O)cc(-c2cccc(C)c2)c1C#N (stereo not given)	.
N#Cc1ccc(C(=O)NC2CCS(=O)(=O)C2)cc1 (stereo not given)	.
Cn1c2ccccc2c2nsnc21	.
O=C(O)CN1C(=O)/C(=C\c2ccccc2Sc2ccc(Cl)cc2)SC1=S	103
O=C1C(Br)=CC2=C(c3ccccc3C(=O)O)C3C=C(Br)C(=O)C(Br)C3OC2=C1Br (stereo not given)	117
COc1cc2c(cc1OC)C(=O)CCS2	.
O=C(O)c1ccc2c(c1)C1C=CCC1C(C1CC=CCC1)N2 (stereo not given)	101
